Measured values taken from PubChem BioAssay AID1347417 (National Center for Advancing Translational Sciences (NCATS), 2020).
The whole screen tested about 120,000 compounds, of which about 5,300 (4.4%) were called active. A call without a number means that no potency is given here. Not shown: some 22% with an inconclusive outcome. Many of the other results were omitted from the sample, so actives are more common in it than they were. Unmarked numbers belong to inactive results. Calls come from the whole dose curve; as a rule, active = well fitted inhibition curve with a large enough effect; inconclusive = small, poorly fitted or top-dose-only effect; inactive = no such curve, though single readings can be large or run the other way.

assay: qHTS Primary assay for Inhibitors of Plasmodium falciparum Dd2 growth in vitro; note: nearly all actives have a fitted effect of over 65% in size; settings: P. falciparum Dd2 growth, SYBR Green, 72 h; series mostly up to 28.9 µM
Procedure, shortened: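 Readout: SYBR Green fluorescence, 485 nm excitation, 535 nm emission, after ~16 h lysis at 37C. Before that, Dd2-infected red cells (2.5% hematocrit) grew 72 h with compound, 29 uM top final concentration.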
Potency is the fitted concentration of half-maximal effect.

Row | Structure (SMILES) | Potency | activity, negative = inhibition
1 | O=C(O)COc1ccccc1CN1CC[C@H]2NCCC[C@]2(C(=O)O)C1 | inactive | –
2 | CCC(CC)C(=O)N[C@@H](Cn1cc(-c2ccccc2F)c(=O)[nH]c1=O)C(=O)O | inactive | –
3 | COc1nc2nc(CC3CC3)n(C)c2cc1-c1ccc(CO)cc1 | – | -10.5% [at 44.1 µM]
4 | CCOC(=O)c1c(C)[nH]c(CCC(=O)Nc2ccc(OC)c(OC)c2)c1C | inactive | –
5 | COc1ccc(-c2cc(N3CCCC(NC(=O)c4ccsc4)C3)n[nH]2)cc1 (stereo not drawn) | inactive | –
6 | C=CCNC(=O)C1N(C(C)C)C(=O)C12CCCCC2 (stereo not drawn) | inactive | –
7 | Cc1ccc(-n2c(=O)c3cccnc3n2CC(=O)Nc2ccccc2C(F)(F)F)cc1C | 8.91 µM (active) | –
8 | COCCCNC(=O)c1cc(C2CC2)nc2onc(C3CCCN3)c12 (stereo not drawn) | inactive | –
9 | O=C1CC(NCc2ccoc2)CN1CCc1cccc(Cl)c1 (stereo not drawn) | 10 µM (active) | –
10 | O=C(NC1CC(=O)N(CCc2cccc(Cl)c2)C1)c1ccsc1 (stereo not drawn) | inactive | –
11 | CNC(=O)[C@@H]1CN(Cc2cccc(OC)c2)C[C@H]1CO | inactive | –
12 | CCOC(=O)c1c(C)[nH]c(CCC(=O)NCCCN2CCN(c3cccc(Cl)c3)CC2)c1C | inactive | –
13 | CC1CCC(NC(=O)CN2C(=O)NC3(CCS(=O)(=O)CC3)C2=O)CC1 (stereo not drawn) | inactive | –
14 | Cc1cc(F)ccc1NC(=O)CCC1CCCN(C(=O)c2ccc(Cl)s2)C1 (stereo not drawn) | inactive | –
15 | CCN(CCCNC(=O)c1cc2c(=O)n(CC)c3ccccc3c2s1)Cc1ccccc1 | 4.47 µM (active) | –
16 | Cc1cccc(Nc2nc(C)nc(N)c2S(=O)(=O)c2ccccc2)c1 | inactive | –
17 | CN(Cc1ccc(-c2ccccc2)cc1)C(=O)c1ccccc1F | inactive | –
18 | O=C1c2cc(N3CCOCC3)nc(-c3cccnc3)c2CN1C1COC1 | inactive | –
19 | Cc1ccc(CN2CCCN(Cc3ccncc3)C(c3ccccc3)CC(=O)NCC2)s1 (stereo not drawn) | 1 µM (active) | –
20 | Cc1cc(OC2CN([S+](=O)([O-])c3ccccc3)C2)ccc1F | – | -9.59% [at 44.1 µM]
21 | COC(=O)c1cc(NC(=O)CCS(=O)(=O)c2cc(Br)cc3c2N(C(=O)C2CC2)CC3)cc(C(=O)OC)c1 | inactive | –
22 | COc1ccc(S(=O)(=O)c2c(Nc3ccc(C)cc3)sc(C(=O)c3ccc(C)cc3)c2N)cc1 | 10 µM (active) | –
23 | Cc1nn(-c2cccc(Br)c2)c(C)c1[C@@H]1C=C[C@@H](NC(=O)CC2(CC(=O)O)CCCC2)C1 | inactive | –
24 | Cc1nnc(N2CCCC(C(=O)NCCN(C)C)C2)c2nn(-c3ccccc3)c(C)c12 (stereo not drawn) | inactive | –
25 | O=C(NCc1ccccc1)[C@H]1CN2CCC1C[C@@H]2Cn1cc(-c2ccc(F)cc2)nn1 (stereo partly drawn) | inactive | –
26 | N#Cc1nc(/C=C/c2ccc(F)cc2)oc1NCc1ccc(F)cc1 | inactive | –
27 | CC(=O)N1Cc2ccccc2CC2(CCCN(Cc3ccncc3)C2)C1 (stereo not drawn) | inactive | –
28 | CN(CCc1noc(C2CN(C(=O)c3cc(F)ccc3F)C2)n1)C(=O)C1CC1 | inactive | –
